# PubChem BioAssay AID2283097 (EPA ToxCast)
# Results filed as inconclusive are left out. Active and inactive are the calls of the source. The calls were made as follows: active = hit-call score of the fitted dose curve at least 0.9, where 1 is the maximum; inconclusive = response in the unintended direction; inactive = score below 0.9.
# Target: human CYP1B1, CYP1B1 (gene 1545) (UniProt Q16678)
# Assay: NVS_ADME_hCYP1B1: NovaScreen (NVS) CYP450-related Enzyme Activity (ADME) Assay for human CYP1B1
# Method: NVS_ADME_hCYP1B1 is a biochemical, single-readout assay that uses extracted gene-proteins in a cell-free assay. Measurements were taken 1 hour after chemical dosing in a 96-well plate.NVS_ADME_hCYP1B1 is one of one assay component(s) measured or calculated from the NVS_ADME_hCYP1B1 assay. It is designed to make measurements of enzyme activity, a form of enzyme reporter, as detected with fluorescence intensity signals by Fluorescence technology.Data from the assay component NVS_ADME_hCYP1B1 was analyzed into 1 assay endpoint. This assay endpoint, NVS_ADME_hCYP1B1, was analyzed in the positive analysis fitting direction relative to Acetonitrile as the negative control and baseline of activity. Using a type of enzyme reporter, loss-of-signal activity can be used to understand changes in the enzymatic activity as they relate to the gene CYP1B1. Furthermore, this assay endpoint can be referred to as a primary readout, because this assay has produced multiple assay endpoints where this one serves a enzymatic activity function. To generalize the intended target to other relatable targets, this assay endpoint is annotated to the cyp intended target family, where the subfamily is xenobiotic metabolism. […]
# human CYP1B1, CYP1B1 (gene 1545), sequence (Q16678 whole entry, looked up): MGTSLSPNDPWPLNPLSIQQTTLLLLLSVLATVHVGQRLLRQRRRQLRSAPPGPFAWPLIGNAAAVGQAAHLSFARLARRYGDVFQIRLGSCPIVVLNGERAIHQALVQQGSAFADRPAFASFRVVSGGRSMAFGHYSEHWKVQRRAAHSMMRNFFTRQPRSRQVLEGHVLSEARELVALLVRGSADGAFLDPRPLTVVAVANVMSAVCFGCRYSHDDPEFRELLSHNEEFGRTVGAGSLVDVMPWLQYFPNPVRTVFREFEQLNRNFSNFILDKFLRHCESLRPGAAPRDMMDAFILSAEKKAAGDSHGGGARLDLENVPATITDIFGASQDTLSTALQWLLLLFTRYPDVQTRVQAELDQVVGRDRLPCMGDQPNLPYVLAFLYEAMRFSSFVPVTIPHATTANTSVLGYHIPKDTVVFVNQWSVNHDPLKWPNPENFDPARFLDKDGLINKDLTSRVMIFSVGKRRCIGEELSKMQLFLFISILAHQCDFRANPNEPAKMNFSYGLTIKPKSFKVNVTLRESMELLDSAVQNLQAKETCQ
row,SMILES,AC50
1,c1ccc2[nH]c(-c3cscn3)nc2c1,6.26 µM (active)
2,C#CCOC(=O)[C@@H](C)Oc1ccc(Oc2ncc(Cl)cc2F)cc1,2.14 µM (active)
